Our source for the Percent Effect values is ChEMBL document CHEMBL3988442, “University of Dundee, Small-Polar-MMV Screening Library” (2021).

The target of this experiment is AMP-activated protein kinase, AMPK (Homo sapiens) (UniProt P54646+O43741+P54619+Q9UGJ0+Q9Y478+Q13131+Q9UGI9). The experiment is described as follows: AMP-dependent Kinase enzyme assay. An in vitro enzyme assay that detects ADP turnover that is directly proportional to AMPK activity. This uses naive AMPK that is activated during the assay with MK-8722. The format is functional. The arrangement: scale not given: direction of the effect not stated beside the values. Particulars: 30 µM.
As for `Cc1nc2sccn2c1CN(CCCN(C)C)Cc1ccccn1`, the Percent Effect came to 3.1%.
As for `Fc1ccc(C2(CNCCc3cccs3)CCOC2)cc1` (stereo unspecified), the figure is -3.1%; as for `CCN1CCC(CC(=O)NCCc2nc(O)cc(O)n2)CC1`, -0.635%.
With `CC(C)(CNC(=O)c1ccc(Cl)o1)NC(=O)OC(C)(C)C` the figure was -2.97%; with `NC(=O)C1CCN(CCCNC(=O)Nc2nncs2)CC1`, 1.35%; with `CC(C)Cc1cc(C(=O)N2CCC(N3CCCC3)CC2)cc(O)n1`, 1.87%.
As for `CS(=O)(=O)N1CCN(c2cc(N3CCCC3CO)ncn2)CC1` (stereo unspecified), the figure is -5.51%; as for `Cc1sc(C(=O)N(C)S(C)(=O)=O)cc1-c1ccc(F)cc1`, -2.1%.
With `CC(C)CC(=O)N1Cc2ccccc2CC1C(=O)Nc1nncs1` (stereo unspecified), the Percent Effect is -25.1%.
With `COc1cc(NC2CCCN(c3ncccn3)C2)cc(OC)c1` (stereo unspecified) the figure was -64.1%; with `Cc1ccc(F)c(C(=O)Nc2c(C(N)=O)n[nH]c2C)c1`, 9.84%; with `CC(C(=O)Nc1cccc(C(F)(F)F)c1)N(C)CCN1CCOCC1` (stereo unspecified), 8.76%.
With `COC1CCN(c2ccc(F)cc2CN(C)CC(N)=O)CC1` the figure was 5.84%; with `Cc1ccc(-c2noc(C3CCN3C(=O)c3ccn(C)n3)n2)s1` (stereo unspecified), 12%.
With `CC(C)NC(=O)c1nc(Cn2c(C(F)F)nc3ccccc32)no1` the figure was 12.9%; with `O=C(CCn1cccn1)NCCOc1ccc2c(c1)OCO2`, -5.16%.
As to `Cc1noc(C)c1C(=O)N[C@@H]1CC[C@@H](Oc2ccccc2)[C@@H]1O`, the Percent Effect came to 18.4%.
Regarding `Cn1cc(CN2CCOC(c3cccc(-c4cncnc4)n3)C2)cn1` (stereo unspecified), the Percent Effect came to 11.3%.
As for `CCCN(CCO)S(=O)(=O)c1ccc2[nH]c(=O)[nH]c2c1`, the figure is -3.64%; as for `CN(C)c1ccc(C(=O)N2CCC(c3cc4ncccc4[nH]3)CC2)cc1`, 21.8%.
As for `Cc1nonc1CNC(=O)C(C)Oc1cccc(F)c1` (stereo unspecified), the figure is 11.1%.
